SMN2 splice enh – enhancers of SMN2 splice variant expression; 2.8% of 210,000 active; HEK293 SMN2-luciferase splicing reporter, luminescence, 30-36 h; Potency, µM (doses to about 46.1 µM), most hits filed as activators; also: nearly all actives have a fitted effect of over 55% in size
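HEK293 cells carry an SMN2 […]–luciferase reporter in which exon 7 inclusion puts luciferase in frame. Cells were plated 10-12 h before compound addition, then incubated 30-36 h at 37C. ONE-Glo luminescence was read; sodium butyrate at 4.5 mM final served as control.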
FLuc counter – counter-screen for miR-21 project: firefly luciferase inhibitors or activators; P08659; purified FLuc, Km substrates, luminescence inhibition; Potency, µM (doses to about 57.5 µM), actives largely listed as inhibitors; 6.9% of 360,000 active; AID 588342; also: nearly all actives have a fitted effect of over 55% in size
Target sequence (P08659 whole entry, looked up): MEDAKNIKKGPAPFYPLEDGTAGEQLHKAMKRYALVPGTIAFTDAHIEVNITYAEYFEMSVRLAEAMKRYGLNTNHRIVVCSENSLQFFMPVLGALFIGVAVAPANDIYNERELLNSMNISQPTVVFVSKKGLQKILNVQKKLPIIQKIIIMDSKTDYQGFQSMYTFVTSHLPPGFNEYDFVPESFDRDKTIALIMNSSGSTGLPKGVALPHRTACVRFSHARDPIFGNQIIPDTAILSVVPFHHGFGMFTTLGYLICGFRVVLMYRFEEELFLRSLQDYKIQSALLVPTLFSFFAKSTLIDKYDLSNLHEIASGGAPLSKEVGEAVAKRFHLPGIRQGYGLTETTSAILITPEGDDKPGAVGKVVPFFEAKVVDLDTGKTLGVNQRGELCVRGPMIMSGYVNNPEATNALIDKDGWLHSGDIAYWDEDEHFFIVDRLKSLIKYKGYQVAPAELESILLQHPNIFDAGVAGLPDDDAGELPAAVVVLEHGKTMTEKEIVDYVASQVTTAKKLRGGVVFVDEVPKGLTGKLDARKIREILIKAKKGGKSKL
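Biochemical qHTS of compounds, final roughly 60 µM downward over six points, against 10 nM purified firefly luciferase using Km concentrations of substrates (10 uM D-luciferin, 10 uM ATP) in Tris acetate pH 7.5 buffer; luminescence output.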
Rab9 promoter act – activators of Rab9 promoter. 2.8% of 320,000 active. Potency, µM (top dose mostly 9.22 µM), usual class: activators. Huh7 Rab9 promoter-luciferase reporter, luminescence, 24 h; also: nearly all actives have a fitted effect of over 60% in size
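Luminescence from Amplite-detected luciferase (10 minutes, ambient) reports Rab9 promoter activation. Before that, stable Rab9-luciferase Huh7 cells (1500/well, reduced-serum OP-MEM I plus 10% FBS) were exposed to compound for 24 hours at 37C.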
ELG1 genotoxic – genotoxicity induction in ELG1-luciferase HEK293T cells. HEK293T ELG1-luciferase reporter, luminescence, 16 h. Potency, µM (series often up to 46 µM), hits mostly activators. 1.3% of 330,000 active; also: nearly all actives have a fitted effect of over 60% in size
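Genotoxic stress is detected as increased luminescence from luciferase-tagged ELG1 in HEK293T cells, measured with ONE-Glo after a 16 hr treatment at 37 °C.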
NPC1 promoter act – NPC1 promoter activation; 2.4% of 320,000 active; Huh7 NPC1 promoter luciferase reporter, 24 h; Potency, µM (titrated, usually from 9.22 µM), actives largely listed as activators; also: nearly all actives have a fitted effect of over 60% in size
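Readout is luciferase luminescence, reflecting NPC1 promoter activation in stably transfected Huh7 cells after 24 h compound exposure at 37 °C in reduced-serum medium with 10% FBS.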
Luc counter – blocks Kinase-Glo luciferase, a counter-screen artifact | Q27757 | Kinase-Glo luciferase, ATP luminescence, 8 min | Potency, µM (titrated, usually from 38.3 µM), most hits filed as inhibitors | 0.28% of 200,000 active; also: nearly all actives have a fitted effect of over 60% in size
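Light output from Kinase-Glo luciferase with luciferin and 10 uM ATP in 50 mM imidazole pH 7.2, KCl, MgCl2, Tween 20, BSA; compound pin-delivered, 8-min ambient incubation, then luminescence read.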
Numbers stand for hits; – = inactive; ? = inconclusive; · = no result shown; [ ] = remark or other dose. The list is not random: actives were taken first. Their share in the collection is about 7.5%. Calls follow the shape of the dose curve; as a rule, active = well fitted curve in the direction sought with a large enough effect; inconclusive = small, poorly fitted or top-dose-only effect, or another doubt; inactive = no such curve, though single readings can be large; an effect the other way counts as inactive or inconclusive.

SMILES | SMN2 splice enh | FLuc counter | Rab9 promoter act | ELG1 genotoxic | NPC1 promoter act | Luc counter
CCC(=O)OCC(=O)C1(OC(=O)CC)C(C)CC2C3C(Cl)CC4=CC(=O)C=C[C@@]4(C)C3C(O)C[C@@]21C (stereo not given in full) | – | · | · | · | · | –
COc1ccc(OCc2cc(C(=O)NC(C)Cn3cncn3)no2)c(Cl)c1 (stereo not given) | · | 12µM | ? | ? | ? | ·
O=c1c(Cl)c(N2CCN(c3ccc(F)cc3)CC2)cnn1-c1nc2ccccc2s1 | 12.6µM | 19µM | ? | ? | – | –
COc1ccc(CNC(=O)c2cc(-c3ccccc3OC)on2)cc1 | – | 17µM | – | – | – | –
CCOC(=O)CNC(=O)c1ccc2c(c1)OCCO2 | – | 19µM | ? | ? | ? | –
CCOc1ccc2nc(NC(=O)Cn3[nH]c(=O)c4ccccc4c3=O)sc2c1 | · | 15µM | ? | ? | ? | ·
NNC(=O)c1cc2c(s1)CCCCCC2 | – | ? | – | – | – | –
CCCOC(=O)c1ccc(-c2ccc(C=O)o2)cc1 | 1.3µM | 13µM | ? | ? | ? | –
CC(=O)c1cccc(NC(=O)N2CCC(CN3CCCCC3)CC2)c1 | · | – | · | · | · | ·
Cc1ccc2c(c1)c1nnc(SCC(=O)N3CCCc4ccccc43)nc1n2CC(=O)O | · | 6.75µM | 3.55µM | ? | 3.55µM | 10µM
CC1CN=C(NC(=O)c2cccc([N+](=O)[O-])c2)S1 (stereo not given) | · | 2.39µM | 0.398µM | ? | 0.501µM | ·
O=C(CNC(=O)c1ccccc1F)OCCCOC(=O)CNC(=O)c1ccccc1F | · | – | – | – | – | ·
CCOc1cccc(C(=O)Nc2cc(-c3ccc(C)cc3)no2)c1 | – | – | · | · | · | ·
CN1CCN(c2nc3c(c(=O)n(C)c(=O)n3C)n2Cc2ccccc2F)CC1 | · | – | – | – | – | ·
Cc1ccc(-c2nc3cc(C(C)C)ccc3o2)cc1NC(=O)c1cc([N+](=O)[O-])ccc1N1CCOCC1 | – | 1.3µM | · | · | · | ·
COc1ccc(NC(=O)C2C3C=CC4(O3)C2C(=O)N(CCN2CCCCC2)C4C(=O)NC2CCCC(C)C2C)cc1 (stereo not given) | · | – | – | – | – | ·
COc1ccccc1NC(=O)C1=C(C)Nc2nc(SCc3ccccc3)nn2C1c1cccc(O)c1 (stereo not given) | – | – | · | · | · | ·
O=C(/C=C/C(=O)N1CCc2ccccc2C1)N1CCc2ccccc2C1 | · | – | – | – | – | ·
CC/C(=N\NC(=O)c1c[nH]c2ccccc12)c1cccs1 | 17.8µM | 5.36µM | 2.82µM | ? | 2.82µM | –
COc1ccc(-n2ncc3c(N4CCC(C)CC4)ncnc32)cc1 | · | 0.54µM | 0.1µM | 0.26µM | 0.11µM | ·
COC(=O)c1sccc1N/N=C/c1cccc(OC)c1O | 0.56µM | 0.95µM | 3.2µM | ? | 3.5µM | 10µM
COc1ccc(OC)c(C(=O)N2CCCC(Nc3ccc(F)cc3)C2)c1 (stereo not given) | · | – | – | – | – | ·
Cc1ccsc1CN(C(=O)COc1ccc(Br)cc1)C1CCS(=O)(=O)C1 (stereo not given) | – | – | · | · | · | ·
COc1ccc(-c2nn(-c3ccccc3)cc2C(=O)NC2CCC(C)CC2)cc1 (stereo not given) | · | – | – | – | – | ·
O=C(CC1NCCNC1=O)Nc1ccc([N+](=O)[O-])cc1 (stereo not given) | – | – | – | – | – | –
SMILES | SMN2 splice enh | FLuc counter | Rab9 promoter act | ELG1 genotoxic | NPC1 promoter act | Luc counter
COc1cc(/C=C2\CC/C(=C\c3ccc(OCCO)c(OC)c3)C2=O)ccc1OCCO | – | – | – | – | – | –
O=C(Nc1ccc2ncccc2c1)Nc1ccc2ncccc2c1 | –[9.22 µM] | 6.7µM | – | – | ? | –[7.66 µM]
Cc1ccc(NC(=O)CSc2nc(=O)n(CCN3CCOCC3)c3c2CCC3)cc1Cl | · | – | · | · | · | ·
CC(C)(C)c1ccc(OCC(=O)Nc2cccc(S(=O)(=O)NC3=NCCCCC3)c2)cc1 | · | 10.7µM | – | – | – | ·
O=C(NCCCN1CCCC1=O)c1cn(-c2ccccc2)nc1-c1ccccc1 | · | 10.7µM | – | – | – | ·
O=C(CSc1nc2c(sc3ccccc32)c(=O)n1CCCC(=O)NC1CCCC1)Nc1ccc(F)cc1 | – | – | · | · | · | ·
CCC(=O)NCCc1nc2cc(NC(=O)c3ccco3)ccc2n1C | · | 17µM | ? | ? | ? | ·
c1ccc(CSCc2ccccc2)cc1 | – | – | – | – | – | ·
Cc1cc(C)c2c(c1)NC(c1cc3c(cc1Br)OCO3)C1CC=CC21 (stereo not given) | – | – | – | – | – | –
COC(=O)Cc1ccc(NC(=O)c2ccc(NC(=O)c3ccco3)cc2)cc1 | – | – | – | – | – | –
CCOC(=O)c1cccc(NC(=O)c2cc3ccccc3o2)c1 | · | 5.4µM | 1.3µM | – | ? | ·
COc1ccc(-c2csc(NC(=O)c3ccc(N4C(=O)CCC4=O)cc3)n2)cc1 | – | – | – | – | – | –
Cc1cccc(-c2nc3c(C#N)c[nH]n3c2NC2CCCCC2)c1 | · | – | · | · | · | ·
O=C(Nc1ccc(-c2nc3cc(Cl)ccc3o2)cc1)c1cc2ccccc2o1 | – | – | · | · | · | ·
O=C(CN1C(=O)NC2(CCc3ccccc32)C1=O)NCc1cccc(C(F)(F)F)c1 (stereo not given) | · | · | · | – | · | ·
CCN(CC)c1ccc(C(=O)n2cnc3ccccc32)cc1 | – | 5.4µM | ? | – | ? | –
S=c1[nH]nc(-c2cc(-c3ccccc3)n[nH]2)n1/N=C/C(Br)=C/c1ccccc1 | · | – | – | – | – | ·
CCc1cccc(NC(c2ccccc2)c2nnc(-c3ccccc3F)o2)c1 (stereo not given) | – | ? | · | · | · | ·
C/C(=N\NC(=O)c1cccc(Br)c1)c1ccccn1 | · | 13µM | – | ? | – | ·
CCN(CC)C(=O)Cn1cc(C(=O)C(=O)Nc2ccc3c(c2)OCCO3)c2ccccc21 | · | 3.38µM | ? | – | – | ·
O=C(Cc1cccc2ccccc12)Nc1ccccc1C(=O)O | ? | 27µM | – | ? | – | –
O=C(NC1CCCCC1)N1CCc2ccccc21 | 13µM | 19µM | ? | 15µM | ? | –
O=C(NCCSc1ccccc1)c1ccc(Br)cc1 | 6.3µM | 1.3µM | 0.56µM | 3.3µM | 0.79µM | –
CN1CCN(C(=O)c2cc(-c3ccccc3)on2)CC1 | ? | ? | ? | – | ? | –
O=C(Cc1ccccc1)c1nc2ccccc2s1 | 4µM | 11µM | 2.8µM | ? | 2.5µM | –
SMILES | SMN2 splice enh | FLuc counter | Rab9 promoter act | ELG1 genotoxic | NPC1 promoter act | Luc counter
COCCn1c(C)cc(C(=O)CSc2nnc3ccccn23)c1C | ? | 1.3µM | ? | 0.58µM | ? | ?
O=C(NC1CCCCC1)c1cc2nc3c(c(C(F)(F)F)n2n1)CCCC3 | 35.5µM | 23.9µM | 3.55µM | ? | ? | –
CCOc1ccc(NC(C)C(=O)N/N=C/c2cccs2)cc1 (stereo not given) | – | – | – | – | – | –
CSc1ccccc1C(=O)NCc1ccccc1C | – | – | – | – | – | –
COc1cc(/C=C2/C(=O)ON=C2c2ccccc2)ccc1O | – | 19µM | – | – | – | –
CC(=O)Nc1ccc(N/C=C/C(=O)c2ccccc2)cc1 | · | 4.8µM | 2.8µM | ? | 1.6µM | ·
CCN(CC)c1ccc(C(=O)O)cc1 | – | – | – | – | – | –
Cc1cc(/C=C(\C#N)C(=O)OCC(=O)Nc2ccc(OC(F)F)cc2)c(C)n1CC(C)C | – | ? | – | – | – | –
Cc1ccc(/C=N/NC(=O)c2cccs2)cc1[N+](=O)[O-] | ? | 7.6µM | ? | – | ? | –
O=C(NCCCN1CCCC1=O)C(=O)Nc1cccc(F)c1 | · | 16.9µM | 3.16µM | ? | ? | ·
COc1ccccc1CC(=O)Nc1cccc2c1CCCC2 | 4.47µM | – | – | – | – | –
Cc1csc(NC(=O)Nc2cccc(Cl)c2)n1 | 11.2µM | 5.36µM | ? | ? | ? | –
